Data from the supplement of paper PMC11417369.
± gives the standard deviation of the averaged measurements. In all, about 25,000 sequences were measured (“ln(normalized median fluorescence intensity)”: median about 7.9, highest 2% from about 11 on). Shown is part of a subset that was picked to be rich in the highest values.

What follows are sequences tested on PfAP2-I AP2 domain 3 (GST-tagged) (assay: gcPBM binding intensity (ln(normalized median fluorescence intensity)); higher = stronger DNA binding).
In short: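 GST-fused DNA-binding domains of P. falciparum, expressed in E. coli, were applied at about 25 μg on average for 1 h to an Agilent 4 × 180k array of primer-extended double-stranded 36-bp intergenic genomic probes and negative controls. Binding intensity is the highest Masliner-normalised natural-log median intensity across replicate spots of either probe orientation, measured with Alexa488 anti-GST antibody and a 488 nm scan.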

Row | Sequence | gcPBM binding intensity (ln)
1 | TATAATTTTTTTTGGGTGCTTGGGTAAATTTTATTA | 8.34 ± 0.42
2 | TAATCATAAAAAAATACACACATATAAAATATAGAT [CACACA_site7020] | 7.51 ± 0.63
3 | TGAAATAACCCATGTGCATGCACTTCAATAACTGAA [TGCATGCA_site1041] | 9.54 ± 0.47
4 | AAAAGGAGAAATATTGCACACGTGCAAAATGGTATG [CACACA_site4300] | 11.3 ± 0.085
5 | CAAACCCACCAACACACACACACAAAAATGATTAAA [CACACA_site2432] | 8.03 ± 0.23
6 | TTTCATTTAGCTTTTACACACTATATATCATTGATT [CACACA_site6158] | 7.89 ± 0.68
7 | TTTATTTGGACATATACACACTTAAATATGTTTATT [CACACA_site6021] | 7.59 ± 0.47
8 | TAATTAAATATTTCAGTGCATTATTTTATGATCCAT [GTGCAC_site9456] | 11.2 ± 0.76
9 | AATTAACCCTAATTTTGTACATATTCCTTTTCTCAT [XGTACX_site46] | 7.92 ± 1
10 | TATAAATCTATAAATGCACACAAGGGAAGAAAAACG [CACACA_site2965] | 9.46 ± 0.26
11 | AAATATTTGTGTGGTTGTACTATAATGATAAAAATA [XGTACX_site7703] | 8.14 ± 0.42
12 | TATATAATATATATAGTGCATAAGTTCAAAAGAATA [GTGCAC_site9805] | 9.95 ± 0.16
13 | CATATATATCGTAATGCACACATGTAATTTCATAAT [CACACA_site811] | 11 ± 0.92
14 | TATGTTTTTGAATGAGTGCATTAAAATAAAACATTT | 11.3 ± 0.61
15 | TTTCACTACACAAATACACACAAAAATATATGTGCA [CACACA_site2632] | 7.91 ± 0.54
16 | TGCTATATAATATGAGCACACATAAGATTTGGTGTT [CACACA_site8148] | 8.05 ± 0.6
17 | ATATTATATTTCTTTTGTACATATTATATAATATAT [XGTACX_site7198] | 8.1 ± 0.56
18 | ACATATCGGGTGCATTAACACACATTTATTTGAATA [CACACA_site8736] | 11.8 ± 0.52
19 | TTTTATATTTTATGCACACTTATAAGAAATATGTAC [CACACA_site3040] | 10.5 ± 0.52
20 | AAAAAAAAAAAAAAAAGTACATGAAAAAAAGAAGAA [XGTACX_site8384] | 8.7 ± 0.27
21 | ATATTTTATATAATAGTGCAAATAATATTAAATAAT | 10.8 ± 0.37
22 | ATAATAATAAAATATATATACAAAGGTGAAATTATA [TGCATGCA_negctrl_site197] | 7.96 ± 0.58
23 | ATTATCCATCAAAAGGTGCAAATTTTTAATTATAAA [GTGCAC_site9932] | 10.5 ± 0.49

Row | Sequence | gcPBM binding intensity (ln)
24 | ATTGAACACATCTATGCATGCACGGAAAAAAGTACA [TGCATGCA_site401] | 11 ± 0.28
25 | TATATCATTATATAAACACACAATATGTTTTTTATA [CACACA_site3781] | 7.42 ± 0.54
26 | CCTTTTGGATGAAAGTGTACAGGTGAGAAAAATTCC [XGTACX_site3358] | 8.07 ± 0.54
27 | TTAATTATGGACAGGGTGCACATGAATAATAATACC | 11 ± 0.18
28 | ATATATATTATCATTGTGCACTTATTTATATACCTT | 11.1 ± 0.15
29 | AAAATTGTGCTTTCACGGACACAAGATCGAAATAGA [XGTACX_site4068] | 8.62 ± 0.16
30 | ACACATATGACAAATAGTACATAAATATATAAATAT [XGTACX_site7141] | 7.79 ± 0.28
31 | TATAAATATTTATGTACACACATATACATGTTGAAT [CACACA_site5684] | 7.95 ± 0.43
32 | GATACATAGAAACACACACACATACATATATACATA [CACACA_site3438] | 8.01 ± 0.4
33 | CACTTTAATTTATGCACACATATGGAACAACAGCCA [CACACA_site994] | 10.2 ± 0.38
34 | TTTTTTTTTTTAAATACATGCATGTCCTATTTAAAT [TGCATGCA_site494] | 7.92 ± 0.89
35 | TTTCTTTTTTTTTAATGTACTTTTTTTATAAAAGGT [XGTACX_site5688] | 7.99 ± 0.23
36 | ATTTTTAATGGATAAGTGCATAATATTATGATGCAA | 10.9 ± 0.64
37 | GTTATAAACAAAATAAATATATGAATATATAATAAT [XGTACX_negctrl_site96] | 7.46 ± 0.5
38 | TATATTTATAAATGAACACACACGCAATTTGAATCG [CACACA_site3370] | 7.89 ± 0.49
39 | TGAAAAAAAAAATGCACACGCATACAGATAATATGT [CACACA_site4526] | 8.62 ± 0.51
40 | AATAGTCGTGTGCATACACACCTTAACTATAATATA [CACACA_site6636] | 8.83 ± 0.2
41 | CTCATTTTGTTAATGGTGCAAAAAAAAAAAAAAAAA | 11.1 ± 0.73
42 | TATATAATAAGAAAATATGTGCGTAGTTCAGCAAAA [XGTACX_negctrl_site304] | 8.26 ± 0.74
43 | TTAAAATCTTGAAAAGTGCATTATCATTTTGTAACG [GTGCAC_site9447] | 11.4 ± 0.73
44 | AACATATTGGATTTAGTGCACATATATATCATAATA | 11.5 ± 0.29
45 | AAAAATATATAACAAAGTACATATATATTTAGTAAT [XGTACX_site8791] | 7.43 ± 0.4
46 | ATATGTATTTATATATGTTTGATTTTTTTTTTTTTT [TGCATGCA_negctrl_site506] | 7.71 ± 0.26
